Lassa entry inh – qHTS for Inhibitors of binding or entry into cells for Lassa Virus. AID 540256, 2011. Lassa virus pseudotype entry inhibition, cell reporter. 1.2% of 300,000 active. Potency, µM (top dose mostly 37.9 µM), for the others: at the top dose activity change, negative = inhibition, actives largely listed as inhibitors; calls by dose curve; tested in HEK293 cells; note: nearly all actives have a fitted effect of over 50% in size
Vaccinia mCherry – qHTS for Stage-Specific Inhibitors of Vaccinia Orthopoxvirus: mCherry Reporter Primary qHTS; Vaccinia virus mCherry reporter infection, fluorescence; Potency, µM (series often up to 36.5 µM), for inactives: at the top dose activity change, negative = inhibition, usual class: inhibitors; 0.63% of 310,000 active; AID 720579, 2013; calls by dose curve; tested in A549 cells; note: nearly all actives have a fitted effect of over 35% in size
MARV entry inh – qHTS for inhibitors of binding or entry into cells for Marburg Virus. AID 540276, 2011. Potency, µM (titrated, usually from 37.8 µM), without a hit: at the top dose activity change, negative = inhibition, hits mostly inhibitors. Marburg virus pseudotyped entry inhibition, cell reporter. 1.8% of 300,000 active; calls by dose curve; tested in HEK293 cells
Vaccinia Venus – qHTS for Stage-Specific Inhibitors of Vaccinia Orthopoxvirus: Venus Reporter Primary qHTS. Vaccinia virus Venus reporter expression, fluorescence. Potency, µM (titrated, usually from 36.5 µM), for inactives: top-dose activity change, negative = inhibition, actives largely listed as inhibitors. 0.46% of 330,000 active. AID 720580, 2013; calls by dose curve; tested in A549 cells; note: nearly all actives have a fitted effect of over 30% in size
HCV inh – qHTS Assay for Inhibitors of Hepatitis C Virus (HCV); Huh7.5.1 HCVcc-Cre infection, luciferase reporter, 44 h; Potency, µM (series often up to 41.8 µM), inactives show at the highest dose activity change, negative = inhibition, actives largely listed as inhibitors; 3.4% of 340,000 active; AID 651820, 2012; active = well fitted inhibition curve with a large enough effect; inconclusive = small, poorly fitted or top-dose-only effect, or another doubt; inactive = no such curve, though single readings can be large or run the other way
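Cells (1,000/well) were plated 4 h before compound, then infected with HCVcc-Cre virus (~0.5 moi). After 44 h further culture, infection was read as luciferase luminescence following a 15 min substrate incubation at room temperature.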
FMDV antiviral – High Throughput Screening for Foot and Mouth Disease Virus Antivirals | FMDV antiviral cell-based qHTS | Potency, µM (doses to about 57.9 µM), inactives show top-dose activity change, negative = inhibition, usual class: inhibitors | 1.2% of 410,000 active | AID 1159524, 2015; calls by dose curve; tested in HEK293T cells; note: read-out not given here; nearly all actives have a fitted effect of over 45% in size
Starred values were filed as active, the others as inactive; [ ] = remark or other dose. Compounds with a hit are over-represented: about 5.3% of the library has one in this group of screens. % is set by controls: 0 for no effect and ±100 for the full control effect; potency is the fitted concentration of half-maximal effect.

For O=C(Nc1ccc(Nc2ccccc2)cc1)c1ccc(F)cc1 the results were Vaccinia mCherry -17%, Vaccinia Venus -19%, HCV inh 10µM* and FMDV antiviral -3%.
`O=C(CCCSc1nc2ccccc2[nH]1)N1CCN(c2ccc([N+](=O)[O-])cc2)CC1` gave Lassa entry inh -1%, Vaccinia mCherry inactive, MARV entry inh 2%, Vaccinia Venus -20%, HCV inh 1% and FMDV antiviral 18µM*.
`CCn1cc(C(=O)NC(C)C23CC4CC(CC(C4)C2)C3)cn1` (stereo not given) gave Lassa entry inh -3%, Vaccinia mCherry -17%, MARV entry inh inconclusive, Vaccinia Venus -15%, HCV inh -3% and FMDV antiviral -30%.
`CCC1CN(CC(=O)NCc2cc(C)n(C)n2)Cc2cc(OC)ccc2O1` (stereo not given) gave Vaccinia mCherry -11%, Vaccinia Venus -3% and FMDV antiviral 12%.
Screening COc1ccccc1OCCCOc1ccc(/C=C2\SC(=O)NC2=O)cc1OC returned Lassa entry inh -25%, Vaccinia mCherry -12%, MARV entry inh inconclusive, Vaccinia Venus -8%, HCV inh 6% and FMDV antiviral 0%.
CNc1nc(Cl)c(SC)c(N2CCOCC2)n1 was read as Lassa entry inh 3%[46.1 µM], Vaccinia mCherry -3%, MARV entry inh 8%[46.1 µM], Vaccinia Venus -18%, HCV inh 0.89µM* and FMDV antiviral -16%.
Screening COc1ccc(N2CCN(C(=O)c3ccc(CNS(=O)(=O)c4cc(C)ccc4C)cc3)CC2)cc1 returned Lassa entry inh -26%, Vaccinia mCherry -10%, MARV entry inh inconclusive, Vaccinia Venus -23%, HCV inh inconclusive and FMDV antiviral inconclusive.
Screening CCCOc1ccccc1NC(=O)c1ccc(N)cc1 returned Lassa entry inh -9%, MARV entry inh -4%, HCV inh 7.1µM* and FMDV antiviral 8%.
C=C(C)COc1ccc(-c2nc(N)ncc2-c2ccc(OC)c(OC)c2)c(O)c1 was read as Lassa entry inh -2%[46.1 µM], Vaccinia mCherry -11%, MARV entry inh 13µM*, Vaccinia Venus -27%, HCV inh inconclusive and FMDV antiviral -22%.
Screening Cc1ccccc1OCCn1cc(/C(N)=N/O)c2ccccc21 returned Lassa entry inh 15%, Vaccinia mCherry inconclusive, MARV entry inh inconclusive, Vaccinia Venus inconclusive, HCV inh inconclusive and FMDV antiviral 28µM*.
For Cc1nn2c(=O)cc(COC(=O)c3ccc(NC(=O)COc4ccccc4F)cc3)nc2s1 the results were Lassa entry inh 2%[46.1 µM], Vaccinia mCherry -10%, Vaccinia Venus -23% and FMDV antiviral 10µM*.
Screening COc1cccc(N/C=C/C(=O)c2ccc(C)cc2)c1 returned HCV inh -27% and FMDV antiviral -16%.
For CC(C)Cn1c(/C=N/Nc2nc3ccccc3[nH]2)nc2ccccc21 the results were Lassa entry inh inconclusive, Vaccinia mCherry inconclusive, MARV entry inh inconclusive, Vaccinia Venus inconclusive, HCV inh 2.5µM* and FMDV antiviral 25µM*.
For COCCSc1nnc(NC(=O)CS(=O)(=O)c2ccc(C)cc2)s1 the results were Lassa entry inh -9%, Vaccinia mCherry 0%, MARV entry inh 8%[46.1 µM], Vaccinia Venus -3%, HCV inh 6% and FMDV antiviral 4%.
Screening O=C(c1ccco1)N1CCN(Cc2nc3cc(Cl)ccc3c(=O)[nH]2)CC1 returned Lassa entry inh -2%, Vaccinia mCherry inactive, MARV entry inh 9%, Vaccinia Venus 0%, HCV inh 6% and FMDV antiviral -11%.
For COc1ccc(/C=N/NC(=O)c2cccnc2)cc1COc1ccc(NC(C)=O)cc1 the results were Lassa entry inh -10%[46.1 µM], Vaccinia mCherry -9%, MARV entry inh inconclusive, Vaccinia Venus -5%, HCV inh -6% and FMDV antiviral -12%.
Cc1cc(Nc2ccccc2)nn1C(=O)c1ccc(Br)cc1 was read as Lassa entry inh 3%, MARV entry inh 1%, Vaccinia Venus -27%, HCV inh 14µM* and FMDV antiviral -11%.
Cc1noc(C)c1-c1ccc(C(=O)NCc2cccnc2)c2occc12 was read as Vaccinia mCherry inactive, Vaccinia Venus -13% and FMDV antiviral -18%.
For CCCCc1c(-c2ccccc2OC)ncn1Cc1cccc(-c2ccccc2)c1 the results were Vaccinia mCherry -21%, Vaccinia Venus inconclusive and FMDV antiviral inconclusive.
O=C(/C=C/c1ccc([N+](=O)[O-])cc1)Nc1cccc(S(=O)(=O)NC2=NCCCCC2)c1 was read as Lassa entry inh inconclusive, Vaccinia mCherry -21%, MARV entry inh inconclusive, Vaccinia Venus inconclusive, HCV inh 25µM* and FMDV antiviral inconclusive.
Screening COC(=O)CS(=O)(=O)c1nnc([C@H](Cc2ccccc2)NC(=O)OC(C)(C)C)o1 returned Lassa entry inh inconclusive, Vaccinia mCherry -23%, MARV entry inh inconclusive, Vaccinia Venus 3%, HCV inh inconclusive and FMDV antiviral 32µM*.
COCCCNC(=O)c1c(N)n(-c2ccc(S(N)(=O)=O)cc2)c2nc3ccccc3nc12 was read as Lassa entry inh -22%, Vaccinia mCherry inactive, MARV entry inh 2%, Vaccinia Venus -10%, HCV inh -18% and FMDV antiviral -25%.
For Cc1ncc2c(c1CNS(=O)(=O)c1cccs1)CCN(C(=O)/C=C/c1ccc(F)cc1F)C2 the results were Vaccinia mCherry -15%, Vaccinia Venus -2% and FMDV antiviral 4%.
`CC1Cc2cc(S(=O)(=O)N3CCC(C(=O)NCc4ccco4)CC3)ccc2N1C(=O)C1CCC1` (stereo not given) gave Lassa entry inh inconclusive, Vaccinia mCherry -19%, MARV entry inh 13µM*, Vaccinia Venus -23%, HCV inh inconclusive and FMDV antiviral -15%.
CC(C)N(C(=O)[C@H]1C[C@H](CC(=O)NCC23CC4CC(CC(C4)C2)C3)C(=O)N2CCc3c([nH]c4cc(-c5ccco5)ccc34)[C@]12C)C(C)C was read as Vaccinia mCherry 28µM*, Vaccinia Venus inconclusive, HCV inh 4% and FMDV antiviral -26%.
For Cc1ccccc1NC(=O)/C=C/c1ccc([N+](=O)[O-])s1 the results were Lassa entry inh inconclusive, Vaccinia mCherry -18%, MARV entry inh inconclusive, Vaccinia Venus 167%, HCV inh 10µM* and FMDV antiviral 10µM*.
Screening CC(C(=O)O)n1cc(Cl)cn1 (stereo not given) returned Lassa entry inh -1%[46.1 µM], Vaccinia mCherry 6%, MARV entry inh 17%[46.1 µM], Vaccinia Venus -7%, HCV inh 4.5µM* and FMDV antiviral -4%.
Screening CCC(C)Sc1cc(-c2nc3ccc(C)cn3c2NCc2ccccc2)ccc1OC (stereo not given) returned Vaccinia mCherry 10µM*, Vaccinia Venus inconclusive, HCV inh 10µM* and FMDV antiviral 16µM*.
COc1ccc(/C(C)=N/OCC(=O)N=Nc2c(O)[nH]c3ccc(Br)cc23)cc1 was read as Lassa entry inh -2%, Vaccinia mCherry -11%, MARV entry inh inconclusive, Vaccinia Venus 1%, HCV inh inconclusive and FMDV antiviral 40µM*.
